Results: PubChem BioAssay (NCI)
The panel holds about 83,000 compounds, 20% with a hit somewhere; the sample as a whole holds those more often.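 Plates (96-well) were seeded with cells, treated with compound at one concentration, and incubated for 48 hours before percent growth was determined.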 Values without a mark were called inactive. Activity calls are given as the source filed them. How the source made its calls: active means growth percent below 10; inactive means the rest.

Columns and labels:
Assay in all cases: NCI-60 one-dose screen, 48 h (100 = growth as untreated, 0 = no growth, -100 = all killed)
Details in all cases: 10 µM unless noted
SR leukemia = test system: SR leukemia
RPMI-8226 leukemia = test system: RPMI-8226 leukemia
OVCAR-8 ovarian = test system: OVCAR-8 ovarian
OVCAR-5 ovarian = test system: OVCAR-5 ovarian
OVCAR-4 ovarian = test system: OVCAR-4 ovarian
IGROV1 ovarian = test system: IGROV1 ovarian
OVCAR-3 ovarian = test system: OVCAR-3 ovarian
HS 578T breast = test system: HS 578T breast
NCI/ADR-RES ovarian = test system: NCI/ADR-RES ovarian
SK-OV-3 ovarian = test system: SK-OV-3 ovarian

| SMILES | growth (SR leukemia) | growth (RPMI-8226 leukemia) | growth (OVCAR-8 ovarian) | growth (OVCAR-5 ovarian) | growth (OVCAR-4 ovarian) | growth (IGROV1 ovarian) | growth (OVCAR-3 ovarian) | growth (HS 578T breast) | growth (NCI/ADR-RES ovarian) | growth (SK-OV-3 ovarian) |
| --- | --- | --- | --- | --- | --- | --- | --- | --- | --- | --- |
| CC/C=C\C[C@H](O)C/C=C1/C(=O)C=C[C@@H]1C/C=C\CCCC(=O)OC | -4.28% (active) | -11.5% (active) | -6.94% (active) | 27.1% | 36.8% | 0.514% (active) | -6.12% (active) | 41.1% | 20.6% | – |
| O=C(c1ccccc1)N1N=C(c2ccccc2)CC1c1nnc2n(Cc3ccccc3)c(=O)c3c4c(sc3n12)CCCC4 (centres undefined) | -16.1% (active) | 91.6% | 106% | 133% | 108% | – | 112% | 109% | 118% | 106% |
| CCOC(=O)/C=C/c1cc2cc(-c3csc4ccccc34)ccc2[nH]1 | 0.282% (active) | 47.4% | 19.6% | 101% | 92.3% | – | 77.1% | 67.2% | 30.8% | 132% |
| COC(=O)[C@]12CC[C@@H](C)[C@H](C)[C@@H]1C1=CC[C@@H]3[C@@]4(C)C(C=O)=C[C@@](C)(COS(C)(=O)=O)C4[C@H](O)C[C@@]3(C)[C@]1(C)CC2 (some centres undefined) | -33.3% (active) | -10.7% (active) | -50.1% (active) | -38.3% (active) | -52.8% (active) | – | -88.7% (active) | -30.6% (active) | -1.9% (active) | -35.2% (active) |
| N#Cc1c(-c2cccc(Cl)c2)cc(-c2cccc(F)c2)[nH]c1=O | 104% | 65.4% | 93.5% | 95.8% | 83.7% | – | – | 81.9% | 98% | 102% |
| Cn1c(-c2c(N)n(Cc3ccc(C(F)(F)F)cc3)c3nc(C#N)c(C#N)nc23)nc2ccccc21 | -35.5% (active) | -42.3% (active) | 7.05% (active) | 30% | 22.6% | 16.9% | -8.62% (active) | 12.4% | 6.65% (active) | – |
| CN(C)CC1=NC2SC=C(c3ccccc3)C2C(=O)N1CC#N (centres undefined) | 70.4% | 49.6% | 97.1% | 89.7% | 85.3% | – | – | 118% | 98.1% | 119% |
| O=c1c2c3c(sc2n2c(-c4cc(-c5ccccc5)nn4-c4ccccc4)nnc2n1Cc1ccccc1)CCCC3 | 13.2% | 14.2% | 49.5% | 113% | 83.2% | – | – | 356% | 80.4% | 133% |
| Cc1cc(NCc2cc(Nc3ccnc4cc(Cl)ccc34)ccc2F)nc(N2CCCC2)n1 | -23.9% (active) | -24.2% (active) | 2.5% (active) | 6.27% (active) | -0.25% (active) | – | -73.6% (active) | 56.8% | 12.7% | 51.1% |
| CC(CCc1ccc(Cl)c(Cl)c1)NCc1ccc(C(C)(C)C)cc1 (centres undefined) | -10.5% (active) | 74.5% | 85.8% | 91.3% | 88.1% | – | 98.2% | 85.2% | 86.3% | 93.6% |
| C=C1C(=O)O[C@H]2[C@H]1CC/C(CNC(=O)/C=C/c1ccc(Cl)cc1Cl)=C\CC[C@@]1(C)O[C@@H]21 | -28.8% (active) | -33.1% (active) | -28.7% (active) | -31.9% (active) | -52.7% (active) | – | -100% (active) | -4.31% (active) | 2.07% (active) | 20.3% |
| Fc1ccc(CNc2c3ccccc3nc3ccccc23)cc1F | 17% | 26.9% | 32.1% | 44.6% | 35.4% | – | 68.9% | 64.8% | 27.6% | 55.7% |
| C[n+]1cc2cc(C(N)=O)[nH]c3c(=N)c(Cl)c(N)c1c23 | 37.6% | 73% | 43.1% | 62% | 73% | 65.1% | 63.1% | 108% | 60% | – |
| O=Cc1c[nH]c2ccc(-c3csc4ccccc34)cc12 | 6.86% (active) | 27.8% | 27.6% | 86.3% | 94.2% | 20.5% | 23.8% | 40.4% | 12.3% | – |
| O=C(COc1ccc(/C=C2\Oc3ccccc3C2=O)cc1)Nc1nc2ccccc2s1 | -71.9% (active) | -56.8% (active) | 18.8% | 67.8% | 89.9% | – | 66.5% | 88.5% | 75.5% | 116% |
| N/C(=N\c1nc2ccccc2s1)NC(=O)Nc1cccc(Cl)c1 | 14.8% | 41.6% | 47.7% | 67.5% | – | 35.5% | 15.8% | 17.5% | 11.8% | 41.9% |
| COc1ccc(C(=O)COc2ccc(/C=C3\Oc4ccccc4C3=O)cc2)cc1 | 108% | 89% | 98.9% | 96.8% | 99.2% | – | 102% | 100% | 91.8% | 103% |
| N#CCN1C(=O)C2C3=C(CCCC3)SC2N=C1CN1CCCC1 (centres undefined) | 81.1% | 50.2% | 97.7% | 101% | 101% | – | 113% | 108% | 96.3% | 109% |
| Cc1cccc(-c2nc(N(C)c3ccc4ncsc4c3)c3ccccc3n2)n1 | 17.3% | 50.1% | 91.2% | 108% | 85.7% | – | 62.6% | 103% | 58.5% | 96.6% |
| CCN(CC)CCCCCCNc1cc(OC)c(Cl)c2cccnc12 | 42.2% | 75.3% | 84.9% | 83% | 73.6% | 86.6% | 66.9% | 58.8% | 79.3% | – |
| Cc1ccc(C(=O)COc2cccc(/C=C3\Oc4ccccc4C3=O)c2)cc1 | 71.9% | 106% | 106% | 106% | 85.7% | – | 96.6% | 322% | 88.3% | 134% |
| CC(C)(C)n1cc(-c2ccnc(NCCCNS(=O)(=O)c3ccccc3)c2)c(-c2ccccc2)n1 | 31.7% | 65.5% | 68.9% | 94% | 70.4% | – | 83.9% | 96% | 74.6% | 85.1% |
| CN(C)c1ccc(-c2cc(-c3ccc(Nc4nc(Nc5ccc(Cl)cc5)nc(Nc5ccc(Cl)cc5)n4)cc3)no2)cc1 | -39.3% (active) | -58.6% (active) | 49.7% | 54.6% | 41.6% | – | 29.8% | 13.6% | 41.1% | 80.1% |
| N#Cc1nc2c(S(=O)(=O)c3ccc(Cl)cc3)c(N)n(Nc3cccc(Cl)c3)c2nc1C#N | -6.78% (active) | 3.39% (active) | 24% | 68.4% | 42.6% | – | 59.4% | 31.2% | 79.6% | 50.2% |
| O=C(COc1ccc(/C=C2\Oc3ccccc3C2=O)cc1)c1ccc(Cl)cc1 | 90.8% | 111% | 105% | 97.4% | 115% | – | 96.6% | 112% | 110% | 105% |
| Cc1ccc(CCC(=O)Nc2ncc(Cc3cc(Cl)ccc3Cl)s2)o1 | 16.2% | 19.9% | 11.8% | 23.2% | 43.3% | 17% | -0.778% (active) | 9.73% (active) | -4.35% (active) | – |
| COc1ccc(/C=c2\nc3n(-c4ccccc4)c4nc5c6c(sc5c(=N)n4n-3c2=O)CCCC6)cc1 | 61.5% | 80.1% | 89.3% | 104% | 82% | 61.4% | 88.2% | 85.6% | 83.1% | – |
| CC/C=C\C/C=C\C[C@H](O)C/C=C1/C(=O)C=C[C@@H]1C/C=C\CCCC(=O)O | 6.21% (active) | 3.88% (active) | -4.92% (active) | 65.3% | 47.4% | 63.1% | 7.83% (active) | 42.6% | 31.3% | – |
